# Test results from the supplement of paper PMC3334620.
# Over roughly 33,000 sequences, “E-score (-0.5 to 0.5)” has its median near -0.013; the highest 2% begin near 0.3. The full list was thinned out, with the highest values kept by preference.
# Target: T1, Msn1 (UniProt P22148)
# T1 sequence: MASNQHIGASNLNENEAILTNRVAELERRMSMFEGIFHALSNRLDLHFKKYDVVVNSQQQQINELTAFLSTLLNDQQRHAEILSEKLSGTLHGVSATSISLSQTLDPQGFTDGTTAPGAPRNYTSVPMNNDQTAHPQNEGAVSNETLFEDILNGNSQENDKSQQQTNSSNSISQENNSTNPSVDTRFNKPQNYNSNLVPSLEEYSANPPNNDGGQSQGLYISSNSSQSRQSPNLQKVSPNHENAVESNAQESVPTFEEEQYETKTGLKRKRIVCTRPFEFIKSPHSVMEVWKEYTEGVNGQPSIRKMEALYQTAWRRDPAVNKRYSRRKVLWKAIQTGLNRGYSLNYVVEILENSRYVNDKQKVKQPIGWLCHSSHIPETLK
# Assay: PBM E-score (8-mer binding enrichment) (E-score (-0.5 to 0.5)); higher = stronger / more preferred TF binding
# Details: protein concentration: 200 nM; construct: GST-full length
# In short: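 For each ungapped eight-base word taken together with its reverse complement, the Universal PBM Analysis Suite assigned an E-score. Binding data came from GST-tagged yeast transcription factors, applied at about 100-200 nM, on universal all-10-mer Agilent arrays made double-stranded by primer extension. Fluorescent anti-GST marked bound protein, and scans were normalised with masliner.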
row,Sequence,PBM E-score
1,TGGACACA,0.427
2,AACCACAA,0.042
3,CCTAGCTC,-0.148
4,CCAAATGA,0.05
5,CAGAAAGC,-0.0396
6,AAGGGACT,0.0205
7,CTTGGCCA,-0.0402
8,AAGACATC,0.281
9,AGGACAAC,0.436
10,ACATTGTA,0.143
11,TCACCCCA,0.108
12,CGACAATA,0.334
13,TGCACACA,0.0221
14,GTTGTCAA,0.0641
15,CCCGAGAA,0.0155
16,ACGTAGCG,-0.138
17,AACTACTT,0.00311
18,AATCGAGT,-0.0102
19,ACGACATA,0.319
20,CCAGCGCG,-0.158
21,ATGTCCGC,0.44
22,ACATGTTG,0.235
23,CGCCTGAC,-0.0177
24,CATAGACA,0.35
25,TGGCCAAA,0.0563

row,Sequence,PBM E-score
1,ATGTACAT,0.324
2,TACATGGA,0.193
3,ATCCGGGA,-0.0993
4,GTCGGAGA,0.0165
5,ACTCGTAC,-0.0875
6,ATAAGACA,0.264
7,GAAGGCTC,-0.291
8,CTATGTAC,0.189
9,GCAGACAA,0.341
10,ACAGGACA,0.421
11,TCGACACA,0.133
12,ACTGAACA,0.0547
13,GAAATACC,-0.0126
14,AAAATGCT,0.0679
15,AGGCATGA,-0.183
16,ACCTTCTC,-0.183
17,GAGACAAA,0.442
18,AAATTAAA,0.355
19,ACATGCCT,-0.119
20,CATGTCTC,0.343
21,CCAATGAC,-0.00959
22,AATATTAG,0.131
23,ACTGCTGG,-0.169
24,ATAGGTAC,0.199
25,CTGCAAGC,-0.17

row,Sequence,PBM E-score
1,ATATGAGA,0.0596
2,ACAAACGT,0.244
3,CACCCGTA,-0.0199
4,ATCGTTTA,0.141
5,AATAAAGT,0.209
6,ACTTGTAT,0.145
7,GTTTAATA,0.315
8,ATGAAGTC,-0.0197
9,CCTTTGGC,-0.132
10,ATAGTCTA,-0.0808
11,CCAAAATC,0.0937
12,TGGCCCCA,-0.338
13,AAAGTCCC,0.344
14,CGCCTGGA,-0.0478
15,CGCATGTA,0.0633
16,CCTTGTAC,0.183
17,CAAAGTGC,0.0233
18,AGTCGGAG,-0.189
19,GATTGCTA,-0.0824
20,AGAAAACA,0.108
21,TAGAAGGA,-0.21
22,GCTACACC,-0.162
23,AAAAGTCC,0.467
24,AGACAGAC,0.279
25,GTCCAAAA,0.318

row,Sequence,PBM E-score
1,AGAGAGAC,-0.0618
2,CTCAGACC,-0.138
3,CCCTAGCA,-0.119
4,CTTTTGTC,0.455
5,CCCAGCAC,-0.148
6,GCCGGTAA,0.146
7,GTTGACAA,0.269
8,CCATTTGA,-0.0557
9,GACGACAA,0.299
10,ATTGGACC,-0.101
11,CGGCTCTA,-0.00727
12,CACAATTA,0.128
13,CCTCGAAG,0.0737
14,CTATTAAA,0.179
15,ATGACAAA,0.433
16,TCGCAAGA,-0.177
17,ACAAAGGC,0.098
18,GATAGGCA,-0.0844
19,CGGACGAC,-0.0607
20,CGGACACC,0.112
21,CGGGACAA,0.463
22,GTTTAAAA,0.0898
23,AAAAGTCT,0.269
24,CACATGTG,-0.149
25,ATGTACGA,0.215

row,Sequence,PBM E-score
1,CATGTCGC,0.237
2,CTGAGCTC,0.0318
3,GTATGTAA,0.0384
4,CTTGAGAC,0.0475
5,CGCCTCTA,-0.0484
6,TGTCCGAA,0.452
7,ATACATAC,-0.0367
8,GATTGTGA,0.0853
9,CCTGGACG,-0.182
10,GCTGGACA,0.276
11,GTGCAACA,-0.164
12,TAGACACA,0.163
13,ATCACGAC,0.117
14,GCACGACA,-0.045
15,AATTGTCT,0.406
16,AACGGACA,0.344
17,GTCGATGA,-0.0803
18,AGTGGACC,-0.0955
19,GACATATC,0.451
20,CCGAGACC,-0.0572
21,GAGTGGCC,-0.224
22,GACAGGAA,0.323
23,ACATTGGC,-0.0178
24,ATGCGTGA,0.167
25,CAGATGTC,0.347

row,Sequence,PBM E-score
1,CGCCAGGC,-0.174
2,AAGTCCAG,0.244
3,AGCATGTG,-0.0619
4,GACAGGAC,0.17
5,CGTACCAA,0.182
6,TACAGACA,0.371
7,GACATATA,0.448
8,ATTGTCCG,0.468
9,ATAGACAT,0.428
10,TGCGACCA,0.0994
11,ACTGGCAA,0.0309
12,GGATTGGA,0.0131
13,CTGTGAGA,0.00231
14,CCAGTACG,-0.0732
15,CTTTGTGC,0.058
16,ATGACAAC,0.311
17,TATATAAA,0.253
18,ATAGGTTG,-0.0907
19,GTTGATTA,0.135
20,ACAAATGT,0.446
21,AGAGACAT,0.43
22,ATGAGCAT,0.017
23,ATCAGGAG,-0.0236
24,AACATTAC,-0.108
25,ACAAATCC,0.265

row,Sequence,PBM E-score
1,ATCGTGCA,0.125
2,GGAGGGCC,-0.273
3,CCGTGAAC,0.0411
4,AGGTCCAA,-0.00743
5,ATACAAAA,0.2
6,GGACAATA,0.464
7,CTCGACAG,-0.14
8,GGTGGATA,0.0155
9,AGGTACAA,0.394
10,TCCGACAA,0.372
11,CTAGCCAA,0.00535
12,CATATGTA,0.245
13,ACACATTG,0.171
14,GTTGGACA,0.437
15,CGAAAGCG,0.0854
16,GATTGCAC,0.0495
17,AGAGATTG,-0.0815
18,GACAAGTC,0.419
19,AGGACGAT,-0.0393
20,CACATTGC,0.115
21,CTTAGAGA,-0.00262
22,CCCTCTTC,-0.288
